The record followed here is PubChem BioAssay (NCATS).

Assay [1] in a line: P-glycoprotein substrates identified in KB-8-5-11 adenocarcinoma cell line, qHTS therapeutic library screen (AID 1346987). Further: nearly all actives have a fitted effect of over 65% in size. Further: potency means the concentration at half of the fitted maximal effect. The procedure, abridged:
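Compounds are pinned in dose-response onto KB-8-5-11 cells (500 cells/well, colchicine-free medium) and left 72 h at 37 degree C. CellTiter-Glo luminescence then yields AC50 values.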

Assay [2] deals with Zika virus NS2B-NS3 protease (unlinked complex). The assay can be described thus: Primary screen GU Rhodamine qHTS for Zika virus inhibitors: Unlinked NS2B-NS3 protease assay (AID 1347159). Further: nearly all actives have a fitted effect of over 60% in size. Further: potency means the concentration at half of the fitted maximal effect. The method in brief: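 Enzyme 25 nM in Tris-HCl pH 8.0 + 0.01% Tween 20; compounds up to 114 microM, 15 min RT dark; + Rhod110 substrate 1.5 microM; read t0 and 15 min; delta fluorescence → % inhibition → 4-parameter Hill fit.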

Assay [3] relates to Zika virus NS2B-NS3 protease (linked construct). The assay can be described thus: Primary screen NINDS Rhodamine qHTS for Zika virus inhibitors (AID 1347160). Further: nearly all actives have a fitted effect of over 55% in size. Further: potency means the concentration at half of the fitted maximal effect. The method in brief: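 Enzyme (25 nM, linked NS2B-NS3) was preincubated 15 min with compound in 10 mM Tris-HCl pH 8.0, 0.01% Tween 20. Rhodamine110 substrate (1.5 microM) was then added and fluorescence read at start and after 15 min.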

The target in assay [4] is Calcium and integrin-binding protein 1 (Homo sapiens) (UniProt Q99828). Briefly: Primary qHTS for Identification of Calcium Integrin Binding Protein 1 (CIB1) Competitor (AID 1508620).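 Further: GST tagged CIB1 binding a fluorescein labelled alphaIIb integrin peptide tracer; top concentration of the series differs between compounds; on the % scale 0 is the no-effect control and ±100 the full control effect.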 The procedure, abridged: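 Fluorescence polarization competition: CIB1-GST (1 uM final) preincubated with compound 15 min at room temperature, then FITC-labeled alphaIIb peptide (100 nM final) added for another 15 min. Polarization read at Ex 480/Em 540.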

Assay [5] can be described thus: Primary qHTS for inhibitors of nuclear receptor binding SET domain protein 2 (NSD2) in an isogenic RCH-ACV NSD2 p.E1099K mutant (9B) (AID 1645876). Further: nearly all actives have a fitted effect of over 70% in size. Further: potency means the concentration at half of the fitted maximal effect.
A short description of assay [6]: Primary qHTS for inhibitors of nuclear receptor binding SET domain protein 2 (NSD2) in an RCH-ACV wild type WT cells (2C) (AID 1645877). Further: nearly all actives have a fitted effect of over 70% in size. Further: potency means the concentration at half of the fitted maximal effect.
Assay [7] concerns the target Glutathione peroxidase 1 (Homo sapiens) (UniProt P07203). Briefly: Primary qHTS Assay for Inhibitors of Recombinant Selenoprotein Glutathione Peroxidase 1 (GPX1) (AID 1845191). Further: nearly all actives have a fitted effect of over 65% in size. The procedure, abridged:
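GPX1 10 nM, GR 100 nM, GSH 1 mM, NADPH 0.5 mM, CHP 0.5 mM (final). 30-min cpd preincubation, RT. Ex340/Em450 read t=0, t=15 min.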

Assay [8] concerns the target Phospholipid hydroperoxide glutathione peroxidase GPX4 (Homo sapiens) (UniProt P36969). Briefly: Primary qHTS Assay for Inhibitors of Recombinant Selenoprotein Glutathione Peroxidase 4 (GPX4) (AID 1845192). Further: nearly all actives have a fitted effect of over 65% in size. The procedure, abridged:
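qHTS, GR-coupled: GPX4 200 nM + cpd 30 min RT → GSH 1 mM, NADPH 0.5 mM, GR 100 nM → CHP 0.5 mM start; fluor 340/450 at t0 and t15 min; no-enzyme wells as control.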

The target in assay [9] is Luciferin 4-monooxygenase (Photinus pyralis) (UniProt P08659). Briefly: Primary firefly luciferase (FLuc) qHTS assay for identification of artifact compounds. (AID 1845220). Further: nearly all actives have a fitted effect of over 60% in size. The note with it: outcome: dose series up to 54.1 µM unless noted. The procedure, abridged: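 In this counter-screen for luciferase artifacts, test compounds met substrate (10 uM each luciferin and ATP) before 10 nM enzyme started the reaction. Light output was measured 5 min later.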

Assay [10] can be described thus: Primary fluorescence-based thiol-reactive (MSTI) qHTS assay for identification of artifact compounds. (AID 1845221).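 Further: thiol-reactive compounds lower the probe fluorescence signal; nearly all actives have a fitted effect of over 65% in size.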 The method in brief:
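qHTS titration of compound; 4 uM MSTI, PBS pH 7.4, 2% DMSO; 1 h RT, dark; fluorescence 525/598 nm; normalized to Acetyl-MSTI and MSTI; 4-parameter Hill fit.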

Assay [11] relates to Nanoluciferase (engineered Oplophorus gracilirostris luciferase). The assay can be described thus: Primary Nanoluciferase (NLuc) qHTS assay for identification of artifact compounds. (AID 1845222).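 Further: NLuc secreted into diluted conditioned medium of S16 cells.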 The method in brief: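 Using secreted nanoluciferase in S16 culture medium (0.22 um filtered, 1:55 dilution), compounds were preincubated 15 min at RT. Signal was generated with Nano-Glo reagent (1:100) over 5 min.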

The next assay concerns KB-3-1. The assay can be described thus: Cytotoxic Profiling of Annotated Libraries Using Quantitative High-Throughput Screening (AID 1296008). Further: nearly all actives have a fitted effect of over 60% in size. Further: potency means the concentration at half of the fitted maximal effect. On max response: on the % scale 0 is the no-effect control and ±100 the full control effect. The note with it: Five cell lines viability, CellTiter-Glo ATP luminescence, 48-72 h; max response: active compounds read low. The procedure, abridged: (§1)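 Compounds were pin-transferred onto cells and incubated 48 or 72 hr at 37 degree Celsius, 95% humidity. CellTiter-Glo was added, plates sat 10 min at room temperature, then ATP-coupled luminescence was imaged as the viability read-out.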

In another assay the test system is CASKI. The assay can be described thus: Primary qHTS to identify gynecologic anti-cancer compounds using libraries of approved drugs and bioactive compounds (AID 1345084). Further: nearly all actives have a fitted effect of over 55% in size. Further: potency means the concentration at half of the fitted maximal effect. On activity change, negative = cytotoxicity: on the % scale 0 is the no-effect control and ±100 the full control effect. The note with it: Gynecologic cancer cell panel viability, ATPlite luminescence, 48 h; series mostly up to 57.5 µM. The procedure, abridged: (§2)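 Cells, 1,000 per well, were allowed to settle for 16 h at 37 C before compound addition. Five concentrations were tested for 48 h, and viability was read by ATPlite luminescence after 15 min at room temperature.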

The next assay relates to OV90. Described as above. Particulars: Gynecologic cancer cell panel viability, ATPlite luminescence, 48 h; series mostly up to 57.5 µM. The procedure, abridged:
as §2

In the next assay the test system is Tov-21-G. Described as above. Particulars: Gynecologic cancer cell panel viability, ATPlite luminescence, 48 h; series mostly up to 57.5 µM. The method in brief: as §2
The next assay deals with HaCat. Briefly: Cytotoxic Profiling of Annotated Libraries Using Quantitative High-Throughput Screening (AID 1296008). Further: nearly all actives have a fitted effect of over 60% in size. Further: potency means the concentration at half of the fitted maximal effect. On max response: on the % scale 0 is the no-effect control and ±100 the full control effect. The note with it: Five cell lines viability, CellTiter-Glo ATP luminescence, 48-72 h; max response: active compounds read low. The method in brief: as §1
The next assay has as its system JEG-3. Briefly: Primary qHTS to identify gynecologic anti-cancer compounds using libraries of approved drugs and bioactive compounds (AID 1345084). Further: nearly all actives have a fitted effect of over 55% in size. Further: potency means the concentration at half of the fitted maximal effect. The note with it: Gynecologic cancer cell panel viability, ATPlite luminescence, 48 h; series mostly up to 57.5 µM. The method in brief:
as §2

A number with no mark means an inactive call. Records with an inconclusive call do not appear. Calls of active or inactive are those of the source. The call rests on the fitted dose curve; in most records, active means well fitted curve in the direction sought with a large enough effect; inconclusive means small, poorly fitted or top-dose-only effect, or another doubt; inactive means no such curve, though single readings can be large; an effect the other way counts as inactive or inconclusive. Where a SMILES comes first, the peptide text is derived from it. [ ]: non-standard residue; d: D form. ξ: configuration not given here. ξLac(3-iPr) = CC(C)CC(O)C(=O)O; NMeV = CN[CH](C(=O)O)C(C)C; NMeA = CN[CH](C)C(=O)O; βAla = NCCC(=O)O

Chain of Calcium and integrin-binding protein 1 (Homo sapiens) (Q99828 whole entry, looked up): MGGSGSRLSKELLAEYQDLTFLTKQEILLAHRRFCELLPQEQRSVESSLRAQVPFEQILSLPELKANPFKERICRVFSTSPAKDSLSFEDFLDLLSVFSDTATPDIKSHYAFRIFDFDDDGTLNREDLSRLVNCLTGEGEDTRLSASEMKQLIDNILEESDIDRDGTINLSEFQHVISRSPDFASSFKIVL
Chain of Glutathione peroxidase 1 (Homo sapiens) (P07203 whole entry, looked up): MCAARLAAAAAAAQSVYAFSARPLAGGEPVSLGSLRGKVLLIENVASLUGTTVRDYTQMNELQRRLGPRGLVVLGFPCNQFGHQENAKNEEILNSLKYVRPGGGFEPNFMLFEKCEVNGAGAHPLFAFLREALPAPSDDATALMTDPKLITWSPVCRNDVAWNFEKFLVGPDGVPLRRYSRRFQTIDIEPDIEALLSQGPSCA
Chain of Phospholipid hydroperoxide glutathione peroxidase GPX4 (Homo sapiens) (P36969 whole entry, looked up): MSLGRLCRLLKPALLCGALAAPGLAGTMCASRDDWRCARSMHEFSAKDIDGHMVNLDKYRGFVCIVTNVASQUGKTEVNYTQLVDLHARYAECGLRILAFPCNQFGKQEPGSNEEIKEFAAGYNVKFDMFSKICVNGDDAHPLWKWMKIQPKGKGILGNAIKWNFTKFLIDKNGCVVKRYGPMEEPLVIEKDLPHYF

Regarding `CC(C)(O)/C=C/C(=O)[C@](C)(O)[C@H]1[C@H](O)C[C@@]2(C)[C@@H]3CC=C4[C@@H](C[C@H](O)C(=O)C4(C)C)[C@]3(C)C(=O)C[C@]12C`, the Potency is 0.448 µM (active) in assay [1]; 0.252 µM (active) in assay [5]; 0.142 µM (active) in assay [6]; 0.448 µM (active) in the assay with KB-3-1; 1.41 µM (active) in the assay with CASKI; 1.26 µM (active) in the assay on OV90. In addition, in the assay with Tov-21-G, the Potency was 1.26 µM (active). Also, the Potency entry in assay [2], in [3], in assay [4], in assay [7], in [8] and in assay [10] was “inactive” in each case. For the same compound, in assay [11], the Potency entry was “inactive”. Also, the compound was called inactive in assay [9].

Regarding `CCC(C)C1NC(=O)C2CCCN2C(=O)C(CC(C)C)OC(=O)CCNC(=O)C(C)N(C)C(=O)C(C(C)C)N(C)C1=O` (stereo not given) (cyclo([ξLac(3-iPr)]PI[NMeV][NMeA][βAla]); configuration not given here), the Potency result in assay [1], in [2], in [3], in assay [4], in assay [7] and in assay [8] was “inactive” each time. In addition, the Potency entry (in assay [10]; in [11]; in the assay on CASKI) was “inactive” each time. Also, the figures for the Potency (in assay [5]; in assay [6]; with OV90) were 2.71 µM (active), 1.92 µM (active) and 3.98 µM (active), respectively. For the same compound, in assay [9], the outcome was inactive. The max response with HaCat is -9.99%.

With `OC(CNc1ccccc1)Cn1c2ccc(Br)cc2c2cc(Br)ccc21` (stereo not given), the Potency entry (in assay [7]; in [8]; in assay [11]; in the assay on JEG-3; with OV90; with Tov-21-G) was “inactive” each time. For the same compound, the call in assay [9] was inactive. The max response is -16% with HaCat and -15.3% with KB-3-1.

In the case of `CC(C)OC(=O)c1ccnc2cc(C(OCCN3CCCCC3)c3ccccc3Cl)sc12` (stereo not given), the values for the Potency in assay [1], in assay [5] and in [6] were 20.6 µM (active), 14.5 µM (active) and 18.3 µM (active), respectively. Moreover, the Potency entry in assay [2], in [3], in assay [4], in assay [7], in [8] and in [10] was “inactive” each time. Also, the Potency entry (in assay [11]; in the assay with CASKI; in the assay on JEG-3; in the assay on Tov-21-G) was “inactive” throughout. For the same compound, the outcome (in assay [9]; with HaCat) was inactive.

`CC(=O)O[C@H]1C(=O)[C@]2(C)C(O)C[C@H]3OC[C@@]3(OC(C)=O)[C@H]2[C@H](OC(=O)c2ccccc2)[C@]2(O)C[C@H](O)C(C)=C1C2(C)C` (stereo not given in full): the Potency result in [1], in [2], in [3], in assay [4], in assay [7] and in [8] was “inactive” in each case. The Potency entry (in assay [11]; with JEG-3; with OV90; in the assay with Tov-21-G) was “inactive” throughout. In assay [9], the result was inactive. Moreover, the max response with HaCat was -29.4%.

On to `Cc1cccc(NC(=O)c2ccc(C(F)(F)F)cc2C(=O)O)n1`, for which the Potency entry in [1], in assay [2], in [3], in assay [4], in assay [5] and in assay [6] was “inactive” each time. Besides, the Potency result (in assay [7]; in assay [8]; in assay [10]; in [11]; with CASKI; with OV90) was “inactive” in each case. The outcome (in assay [9]; in the assay on HaCat; with KB-3-1) was inactive.

For the compound `CCCCCn1cc(C(=O)Cc2ccccc2OC)c2ccccc21`, the Potency result in assay [2], in [3], in assay [4], in [7], in assay [8] and in assay [10] was “inactive” throughout. For the same compound, the Potency result (in assay [11]; in the assay with CASKI; with JEG-3; in the assay on OV90; in the assay with Tov-21-G) was “inactive” each time. Moreover, in [9], the result was inactive. The max response in the assay on HaCat was -10.3%.

`Cc1sc2c(c1C)C(c1ccc(Cl)cc1)=N[C@@H](CC(=O)Nc1ccc(O)cc1)c1nnc(C)n1-2`: the Potency result in assay [3], in assay [7] and in [8] was “inactive” in each case. For the same compound, the Potency was 0.0615 µM (active) in assay [5] and 0.069 µM (active) in [6]. In addition, the outcome in [9] was “inactive [at 11.6 µM]”. Besides, in assay [10], the activity change, negative = thiol reactive is 36.2% [at 11.5 µM]. For the same compound, in assay [11], the activity, negative = inhibition is -3.15% [at 11.6 µM]. In addition, in the assay with HaCat, the result was inactive. Besides, the activity change, negative = cytotoxicity with JEG-3 was -12.8% [at 11.6 µM].

`CC(C)=CCC[C@]1(C)C=Cc2c(O)c3c(c(CC=C(C)C)c2O1)O[C@]12C(=C[C@@H]4CC1C(C)(C)O[C@@]2(C/C=C(/C)C(=O)O)C4=O)C3=O`: the Potency in assay [1] is 4.11 µM (active); in [2], 2.82 µM (active); in [3], 2.82 µM (active); in [5] it was 0.578 µM (active); in assay [6] it was 0.365 µM (active); with HaCat it was 4.61 µM (active). The Potency was 2.24 µM (active) with CASKI, 3.98 µM (active) in the assay on JEG-3, 5.01 µM (active) in the assay with OV90 and 7.94 µM (active) in the assay with Tov-21-G. For the same compound, in assay [9], the result was inactive. For the same compound, in assay [11], the Potency result is “inactive”.

As for `NNC(=O)c1nn(Cc2ccc(Cl)cc2Cl)c2ccccc12`, the Potency result in assay [1], in assay [2], in [3], in [7], in [8] and in assay [10] was “inactive” in each case. Besides, the Potency result (in assay [11]; with CASKI; with JEG-3; with OV90) was “inactive” in each case. Moreover, the compound was called inactive in [9]. The results for the max response in the assay with HaCat and with KB-3-1 were 3.64% and -14.6%, respectively.

For `C/C(=C\c1csc(C)n1)[C@@H]1C[C@@H]2O[C@@H]2CCC[C@H](C)[C@H](O)[C@@H](C)C(=O)C(C)(C)[C@@H](O)CC(=O)O1`, the Potency in [1] was 0.0058 µM (active); in assay [5], 0.0372 µM (active); in assay [6] it was 0.0263 µM (active); in the assay on KB-3-1 it was 0.0082 µM (active). In addition, the Potency result in assay [2], in assay [3], in [4], in assay [7], in [8] and in [10] was “inactive” throughout. Besides, the Potency result (in assay [11]; in the assay on JEG-3; with OV90) was “inactive” throughout. In [9], the compound was classed as inactive.

On to `CCOC(=O)c1ccnc2cc(C(OCCN3CCCCC3)c3ccccc3Cl)sc12` (stereo not given), for which the Potency result in assay [1], in [2], in [3], in assay [4], in assay [7] and in assay [8] was “inactive” each time. The Potency result in assay [10] and in assay [11] was “inactive” each time. Besides, the figures for the Potency in assay [5] and in assay [6] were 23 µM (active) and 20.5 µM (active), respectively. Besides, the compound was called inactive (in assay [9]; in the assay on HaCat). Further, the max response in the assay on KB-3-1 is 5.4%.
